Screening results from PubChem BioAssay.
Rows were chosen to be rich in hits. Some 3.7% of all compounds tested hit in one or more screens of this group.
GPR7 antagonist: human neuropeptides B/W receptor 1 antagonism | hit rate 1.1% among 290,000 | GPR7-expressing cells, fluorescence antagonist assay | inhibition, % at 4.4 µM | P48145; in the data active = inhibition above about 16%, passing the limit was not always enough;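 note: cells stimulated with the agonist NPW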
CHT inh: inhibits the human high affinity choline transporter; B-score at 10 µM; AID 488975; CHT-expressing cells, membrane potential dye, choline response; active compounds read low; hit rate 0.86% among 310,000;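 active = B-score over 3 SD under the library average, and starting fluorescence ratio not unusually high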;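 note: choline stimulus applied at its EC90 after an EC20 pre-addition; B-score computed on integrated fluorescence ratio after choline addition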
TMEM16A act: activators or potentiators of mouse TMEM16A chloride channel; hit rate 0.3% among 340,000; HEK293 TMEM16A/YFP-H148Q/I152L, iodide quench fluorescence; active compounds read low; AID 623877; Q8BHY3; B-score at 10 µM;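 active = fluorescence-ratio B-score plate-corrected deviation score at least 3 library SD below zero, with starting fluorescence score within 5 deviations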;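 note: channel opened by trigger with iodide after compound preincubation; score built on the fluorescence ratio of max minus min over baseline; more negative score means more quench and so TMEM16A activation or potentiation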
TMEM16A inh: inhibitors of mouse TMEM16A calcium-activated chloride channel | Q8BHY3 | HEK293 TMEM16A/YFP iodide influx fluorescence, ionomycin | normalized B-score (activity score, 25-100; higher = stronger inhibition) at 10 µM | hit rate 1.2% among 310,000;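 active = ratio plate-corrected score three or more library SD toward inhibition, starting fluorescence score within five deviations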;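 note: score derived from kinetic fluorescence span divided by baseline fluorescence per well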
Kir21 inh: blocks the mouse Kir2.1 inward-rectifier potassium channel; B-score at 10 µM; P35561; HEK293-Kir2.1, FluxOR thallium flux fluorescence; active compounds read low; AID 1672; hit rate 0.85% among 310,000;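 active = fluorescence ratio B-score at or below minus 3 SD of library scores, with starting-brightness B-score within 2 SD, cut at about -4.2 in these data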;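 note: channel flux triggered by added potassium and thallium sulfate stimulus; B-score of peak minus minimum fluorescence over baseline after thallium stimulus; more negative B-score means stronger Kir2.1 block with less thallium influx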
CHT allo act: allosterically activates the human high affinity choline transporter | hit rate 0.49% among 310,000 | B-score at 10 µM | CHT-expressing cells, membrane potential dye, choline EC20; active compounds read high; LV-AA mutant CHT in HEK293 cells;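 active = initial fluorescence not abnormally high and integrated response B-score, plate-corrected, over 3 SD above library mean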
A number is an active result; - = inactive; . = no result shown.

SMILES	GPR7 antagonist	CHT inh	TMEM16A act	TMEM16A inh	Kir21 inh	CHT allo act
O=C(NCC(c1cccs1)N1CCOCC1)c1cc(-c2ccc(F)cc2)nc2ccccc12 (stereo not drawn)	20	-	-	-	-	-
C=CCc1cc(C)ccc1OCCOCCC(C(=O)OCC)C(=O)OCC	-	-	-	-	-8.6	-
Cc1onc(-c2c(F)cccc2Cl)c1C(O)c1ccc(F)cc1 (stereo not drawn)	-	-	-	-	-4.4	-
CCC1CCCCN1CCCNC(=O)c1ccc2c(c1)c(C)c(C)n2CC (stereo not drawn)	-	-	-	-	-	-
COc1cc(-c2c(NC(=O)c3ccco3)oc3ccccc3c2=O)cc(OC)c1OC	-	-	-	-	-	-
O=C(c1cc(C2CC2)nn1-c1ccccc1)N1CCN(c2ccc(O)cc2)CC1	.	.	-	.	.	.
O=C(Nc1cccc(Br)c1)c1ccc(CN2CCc3ccccc3C2)cc1	-	-	-	25	-	-
Cc1ccc(S(=O)(=O)N2[C@@H](c3cccc(Cl)c3)C(C(=O)O)=CC[C@H]2c2cccc(C)c2)cc1	.	-	-	25	.	-
COc1cc([N+](=O)[O-])ccc1NC(=O)CSc1nnc(C)c(C)n1	-	-	-	-	-	-
CCOC(=O)C1=C(N)Oc2cc(C)n(CCc3ccc(OC)c(OC)c3)c(=O)c2C1c1cccnc1 (stereo not drawn)	-	-	-	-	-	-
C/C(=N/NC(=O)c1cccc(N2CCCC2=O)c1)c1ccncc1	-	-	-	-	-	-
Cc1cc(Cl)c(OCCOCCN2CCCC(C)C2)c(Br)c1 (stereo not drawn)	-	-	-	-	-4.3	-
c1ccc(SCCN2CCc3ccccc3C2)cc1	-	-	-	-	-	-
COc1ccc(C[C@H]2CN3C(=NC[C@@H]3Cc3ccccc3)N2CCNC(=O)c2ccc(C)c(Br)c2)cc1	-	-	-	-	-4.25	-
COc1ccc(C(=O)COC(=O)CN2C(=O)c3ccccc3C2=O)c(OC)c1	-	-	-	-	-	-
O=C(c1ccco1)N1CCN(C(=O)c2cnn3c2NC(c2cccs2)CC3C(F)(F)F)CC1 (stereo not drawn)	-	-	-	-	-	-
O=C(NC1CCCCC1)C(c1ccco1)N(Cc1cccs1)C(=O)Cn1nnc2ccccc21 (stereo not drawn)	21.6	-	-	-	.	-
N=c1sccn1CC(=O)Nc1ccccc1Sc1ccccc1	-	-	-	-	-4.8	-
CCc1ncc(C)nc1CC	.	-	-	100	.	-
COc1ccc(N2C(=O)CSC2c2ccc(F)c(F)c2)cc1 (stereo not drawn)	-	-	-8.5	-	-	-
Cc1cc2ncn(-c3nnnn3-c3ccccc3)c2cc1C	19	-	-	-	-	-
Cn1c(Sc2ccc(Cl)cc2)c(C=O)c2ccccc21	-	-	-	-	-	-
CCN1CCN(CCOc2cccc(Oc3ccccc3)c2)CC1	-	-	-	-	-4.5	-
CC(C)(C)OC(=O)NCCc1nnc(SCc2ccccc2)o1	-	-	-	-	-6.1	-
CC(C)S(=O)(=O)C1=NSC2=NC(=O)/C(=C\c3ccc(OC(=O)c4ccco4)cc3)C(=N)N21	-	-8.2	-	-	-	-
SMILES	GPR7 antagonist	CHT inh	TMEM16A act	TMEM16A inh	Kir21 inh	CHT allo act
C[C@@H](CN1C2=NC[C@H](Cc3ccccc3)N2C[C@H]1Cc1ccc(O)cc1)NC(=O)CCC1CCCCC1	-	-	-	-	-4.5	-
O=c1cc(-c2ccccc2Cl)oc2c(NS(=O)(=O)c3cc(Cl)cc(Cl)c3O)ccc(O)c12	-	-9.8	-	100	-	-
Cc1ccc(NC(=O)CSCC(=O)Nc2ccccc2N2CCCC2)cc1	.	-	-	-	-6.7	-
COc1cccc(CC(=O)Nc2ccccc2N2CCCC2)c1	-	-	-	-	-6.7	-
CCCn1nc(C(=O)NNC(=O)CCCOc2ccc(OC)cc2)c2ccccc2c1=O	.	.	-	.	.	.
CCOc1cc(/C=C2/C(=N)N3C(=NC2=O)SN=C3S(C)(=O)=O)ccc1OS(=O)(=O)c1ccccc1	-	-5.6	-	-	-	-
O=[N+]([O-])c1ccc(Cl)c(S(=O)(=O)/N=C(/c2ccccc2)N2CCOCC2)c1	-	-	-	-	-	-
CCOC(=O)C1CCCN(CCc2ccccc2)C1 (stereo not drawn)	-	-	-	-	-	-
Cn1c(-c2ccc3c(c2)OCO3)cnc1NCc1ccccc1Cl	-	-	-	-	-4.3	-
Cc1c(NS(=O)(=O)c2ccc3c(c2)OCCO3)cccc1-c1nc2cccnc2s1	-	-	-	25	-	-
O=C(/C=C/c1ccco1)OCC(=O)N1CCCCC1	.	.	-	.	.	.
COc1ccc(C[C@H]2CN3C(=NC[C@H]3Cc3ccccc3)N2CCNC(=O)c2ccc(C)c(Br)c2)cc1	.	-	-	-	-7.35	-
Cn1c(-c2ccc3c(c2)OCO3)cnc1NCc1ccccc1	-	-	-	-	-6	-
CCC(=O)c1ccc(SC(=O)N(C)C)cc1O	-	-	-	-	-	-
OCCC1CN(CC2CCCCC2)CCN1CC1CCCCC1 (stereo not drawn)	-	-	-	-	-	-
CC(NCc1ccccc1O)c1ccccc1 (stereo not drawn)	-	-	-	-	-	-
CCc1c(-c2n[nH]c(=S)n2Cc2ccccc2)csc1C	-	-	-	-	-9.3	-
Cc1cc(NC(=O)CSCC(=O)N2CCN(c3ccccc3)CC2)no1	.	.	-	.	.	.
FC(F)(F)Oc1ccc(NC(=S)Nc2ccc(OC(F)(F)F)cc2)cc1	-	-	-	25	-	-
CCNC(=S)N1CCC(Cc2ccccc2)CC1	-	-	-4.77	-	-	-
CCCCC1=CC2=C(c3ccco3)C(=O)C(C)(OC(=O)c3ccc(OC)cc3)C(=O)C2=CN1C1CCCC1 (stereo not drawn)	.	-7	.	-	-	-
O=C(O)c1ccc(CSc2nnc(-c3ccncc3)n2-c2ccc(Cl)cc2)cc1	-	-	-	-	-	-
O=C(CN1CCN(S(=O)(=O)c2ccc(Br)cc2)CC1)Nc1ccc(F)cc1F	-	-	-	-	-	-
CC(C)CN(CC(C)C)C(=O)Cc1coc2ccc3ccccc3c12	-	-	-	25	-5.8	-
COc1ccc(C2/C(=C(/O)c3ccc(C)cc3)C(=O)C(=O)N2CCCN2CCOCC2)cc1 (stereo not drawn)	-	-	-	-	-	-
SMILES	GPR7 antagonist	CHT inh	TMEM16A act	TMEM16A inh	Kir21 inh	CHT allo act
Cc1ccc(C(C)NC(=S)NCc2ccc(F)cc2)c(C)c1 (stereo not drawn)	-	-	-	-	-	-
CC1(C)C(=O)Nc2ccccc2N1C(=O)COC(=O)CNS(=O)(=O)c1ccc(Br)cc1Cl	.	.	-	.	.	.
NCCNc1ccc(C(=O)N2c3ccccc3Sc3ccccc32)cc1[N+](=O)[O-]	-	-	-	-	-4.9	-
NC(CCCCc1ccccc1)c1cccc2ccccc12 (stereo not drawn)	.	-	.	25	-11	11
COc1ccc(NS(=O)(=O)c2ccc(F)c(F)c2F)cc1S(=O)(=O)N1CCOCC1	.	.	-	.	.	.
C#CCN1C=C(C(=O)OCC)C(C)N(Cc2ccccc2I)S1(=O)=O (stereo not drawn)	.	.	-5	.	.	.
CCN(Cc1ccccc1)C(=O)C1CCN(Cc2ccc(SC)cc2)CC1	-	-	-	-	-	-
